Bioassay records (PubChem BioAssay)
This is a sample that favours compounds with a hit; in the whole collection about 1.8% have one here.
BaF3 parental: parental Ba/F3 cell viability inhibition, counter-screen for JAK2V617F inhibitor project, murine pro-B, CellTiter-Glo luminescence; CellTiter-Glo ATP luminescence; hit rate 1.1% among 220,000; inhibition, % at 5.6 µM;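 active means inhibition above a per-campaign cutoff, the mean inhibition of all tested compounds plus 3 SD, cut at about 27% in these data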;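 further: 0% = DMSO wells and 100% = JAK Inhibitor I control wells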
APP transl inh: inhibitors of APP translation via 5'UTR reporter, primary screen, APP 5'UTR luciferase, SH-SY5Y cells | hit rate 0.82% among 190,000 | inhibition, % at 2 µM | SH-SY5Y APP 5'UTR-luciferase reporter, luminescence;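 active means inhibition above a set limit, derived from the sample mean plus 3 SD, cut at about 45% in these data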
Ba/F3 V617F tox: reduced viability of JAK2V617F-dependent Ba/F3 cells, primary screen, JAK2V617F inhibitor project, cell-based, Ba/F3 EpoR-JAK2V617F, luminescence. ATP luminescence. inhibition, % at 5.6 µM. hit rate 1.1% among 220,000. AID 1446, 2008;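 active means inhibition above the campaign mean plus 3 SD over all tested compounds, cut at about 24% in these data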;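 further: cytokine-independent growth of Ba/F3 cells driven by EpoR plus mutant JAK2; 0% = DMSO-treated cells and 100% = JAK inhibitor I control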
IEC-6 cytotox: cytotoxicity in IEC-6 intestinal epithelial cells, primary screen, cytotoxicity control for KLF5 inhibitor project, cell-based, luminescence; inhibition, % at 5 µM; hit rate 0.78% among 290,000; IEC-6 cytotoxicity, luminescence viability; in the data active means inhibition above about 22%;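 further: 0% = plate median of test compound wells and 100% = cytotoxic reference compound wells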
KLF5 inh: KLF5 expression inhibitors, primary screen, DLD-1 cells, luminescence; hit rate 0.23% among 290,000; DLD-1 KLF5 promoter-luciferase reporter; inhibition, % at 5 µM;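 active means inhibition above a per-plate limit of that plate's mean compound inhibition plus 3 SD, cut at about 60% in these data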;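 further: 0% = DMSO wells and 100% = LY294002 at 200 µM; higher means less KLF5 promoter-driven luciferase light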
* = called active by the depositor; x = not tested or not shown.

SMILES	BaF3 parental	APP transl inh	Ba/F3 V617F tox	IEC-6 cytotox	KLF5 inh
CC(C)[C@]12O[C@H]1[C@@H]1O[C@]13[C@]1(O[C@H]1C[C@H]1C4=C(CC[C@@]13C)C(=O)OC4)[C@@H]2O	105*	x	99*	97*	104*
CCCCCCn1c(O)c(C=NC2CCCCC2N)c(=O)[nH]c1=O (centres undefined)	93*	4	3	3	-35
CCOC(=O)c1ccc(NC(=O)N2C[C@@H]3C[C@@H](C2)c2cccc(=O)n2C3)cc1	x	x	x	4	-5
Cc1cc([N+](=O)[O-])c2ccccc2[n+]1[O-]	106*	x	100*	101*	71*
CN1CCN(c2ccc([N+](=O)[O-])c3no[n+]([O-])c23)CC1	107*	x	99*	90*	10
CC(=O)NC(Cc1ccc(N(CCCl)CCCl)cc1)C(=O)NC(C(=O)O)C(C)C (centres undefined)	2	2	3	4	11
COc1ccc(-n2c(O)c(C(C)=NCc3ccc4c(c3)OCO4)c(=O)[nH]c2=O)cc1	0	x	-1	4	-6
Cc1cc(C=O)c(C)n1C(C)C	5	-15	5	0	-16
CC1Oc2cc3c(-c4c(O)cc(O)c5c(O)c6c(cc45)OC(C)C(C)C6=O)c(O)cc(O)c3c(O)c2C(=O)C1C (centres undefined)	35*	x	96*	-9	30
COC(=O)C1CN(C#N)N(c2ccc(Cl)cc2)C12c1ccccc1-c1ccccc12 (centres undefined)	29*	94*	95*	46*	18
CCCC[N+]12CCC(CC1)C(Cc1ccccc1)C2 (centres undefined)	31*	x	20	0	8
CN(C)C(Cc1ccccc1)C(=O)c1ccccc1 (centres undefined)	34*	1	12	-1	-54
CCOC(=O)CC(NC(=O)C(Cc1ccc(N(CCCl)CCCl)cc1)NC(C)=O)C(=O)OCC (centres undefined)	1	86*	-1	-3	-15
O=C1C2CCCN2C(c2cccnc2)N1c1nccs1 (centres undefined)	2	19	-1	-6	-10
CN1/C(=C\C=Nc2ccccc2)C(C)(C)c2ccccc21	57*	-14	31*	-5	-7
Cc1nc2ccccc2c(=O)n1-c1ccccc1[N+](=O)[O-]	-2	4	-4	13	-11
CCCNC1=C(C)C(=O)C2=C(C1=O)C(COC(N)=O)[C@]1(OC)C3NC3CN21 (some centres undefined)	62*	x	82*	8	-13
CC[n+]1c(SC)ccc2cc(OC)ccc21	84*	-11	85*	-6	-18
C=CC(C)C(C(=O)c1ccccc1)N(C)C (centres undefined)	31*	-8	27*	11	-28
CCCCn1c(O)c(C=NC2CCCCC2N)c(=O)[nH]c1=O (centres undefined)	6	-7	-1	-5	-9
CC[C@@H](C(N)=O)N1CCCC1=O	-8	x	-2	-5	-35
CN1CCN(c2ccc(S(C)(=O)=O)cc2[N+](=O)[O-])CC1	3	-15	-1	2	-25
Cc1cc(OC(=O)N(C)C)nc(-c2ccc(C)c(Cl)c2)n1	3	x	0	-3	-7
Oc1cccc2cccnc12	x	x	x	37*	30
Cc1sc2nc(COC(=O)Cc3ccccc3)[nH]c(=O)c2c1C	6	1	-2	-4	-48
SMILES	BaF3 parental	APP transl inh	Ba/F3 V617F tox	IEC-6 cytotox	KLF5 inh
O=c1[nH]c(=O)n(Cc2ccco2)c(O)c1C=NCCCn1ccnc1	5	17	2	3	4
CC1=C2C(=O)C3C(CC=C4CC(O)CCC43C)C2CCC12OC1CC(C)CNC1C2C (centres undefined)	x	x	x	0	-27
CC(=O)N1CC(=O)Nc2ccc(Br)cc2C1c1ccc(F)cc1 (centres undefined)	x	x	x	-2	-34
C1=C(CCNCc2ccccc2)CCCC1	7	13	3	-1	-15
CN(C(=O)Oc1cccc2cccnc12)c1ccccc1	3	0	-3	-2	-27
Nc1ccccc1-[n+]1c(-c2ccccc2)cc(-c2ccccc2)cc1-c1ccccc1	52*	x	49*	11	7
COc1ccc(C2NCc3ccc4c(c3-n3cccc32)OCO4)cc1O (centres undefined)	73*	94*	75*	74*	55
